Data on 16 molecules can be found in the supplement of paper PMC3414501.

Counter-ions that a name gives are not always drawn.

Test [1] relates to S. cerevisiae SK1 pCDA2-eGFP (USY613), sporulating. Nature of the test: CDA2-GFP sporulation assay sensitivity score (z-score vs DMSO controls); higher = stronger inhibition of sporulation, active = hit call of the paper.
Test [2] has as its system S. cerevisiae NKY1551 his4x/his4B, sporulating. As to the kind of experiment: HIS4 meiotic recombination assay sensitivity score (z-score vs DMSO controls); higher = stronger inhibition of sporulation/recombination, active = hit call of the paper.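 Note: active if sensitivity score above 5.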
Test [3] relates to S. cerevisiae AD1-9 (efflux-pump deficient), vegetative growth in YPD. Nature of the test: growth sensitivity score (doubling time z-score vs DMSO controls); higher = slower growth, strongly negative scores also mark growth inhibition (complete suppression), active = hit call of the paper. An outline of the steps: (§1)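 Yeast (Saccharomyces cerevisiae BY4741 and AD1-9) was grown in rich medium in microtiter plates from a starting OD600 of 0.065, with optical density read every 15 min over 24 hours. The growth sensitivity score was the difference between compound and solvent-only means, divided by the solvent-only standard deviation. Every experiment had eight solvent-only wells.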

Test [4] relates to S. cerevisiae BY4741 (wild-type), vegetative growth in YPD. The description is as above. An outline of the steps: as §1
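Throughout, for CDA2-GFP sporulation assay sensitivity score (z-score vs DMSO controls): active if sensitivity score above 5.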

Consider `O=c1c(O[C@@H]2O[C@H](CO)[C@@H](O)[C@H](O)[C@H]2O)c(-c2ccc(O)c(O)c2)oc2cc(O)cc(O)c12` [Isoquercetrin] (stock concentration (mM, diluted 1:100): 10), for which, in test [1], the “CDA2-GFP sporulation assay sensitivity score” value was -1.49 (inactive). The “HIS4 meiotic recombination assay sensitivity score” value in test [2] is -0.48 (inactive). Further, the growth sensitivity score was -0.6 (inactive) in test [3] and 0.03 (inactive) in test [4].

Take `CN1CCC(=C2c3ccccc3CCc3sccc32)CC1` [Pizotyline] (stock concentration (mM, diluted 1:100): 10): in test [1], the “CDA2-GFP sporulation assay sensitivity score” value is -0.44 (inactive). In test [2], the “HIS4 meiotic recombination assay sensitivity score” value is 9.23 (active). Besides, the results for the growth sensitivity score in test [3] and in test [4] were 161 (active) and 5.7 (active), respectively.

`Fc1ccc([C@@H]2CCNC[C@H]2COc2ccc3c(c2)OCO3)cc1` [Paroxetine] (stock concentration (mM, diluted 1:100): 8.8): in test [1], the “CDA2-GFP sporulation assay sensitivity score” value is -1.35 (inactive). Moreover, in test [2], the “HIS4 meiotic recombination assay sensitivity score” value was 9.22 (active). The values for the growth sensitivity score in test [3] and in test [4] were 118 (active) and 1.33 (inactive), respectively.

Turning to `CC(C)c1nc(CN(C)C(=O)N[C@H](C(=O)N[C@@H](Cc2ccccc2)C[C@H](O)[C@H](Cc2ccccc2)NC(=O)OCc2cncs2)C(C)C)cs1` [Ritonavir] (stock concentration (mM, diluted 1:100): 10), in test [1], the “CDA2-GFP sporulation assay sensitivity score” value was -0.68 (inactive). Moreover, in test [2], the “HIS4 meiotic recombination assay sensitivity score” value was -1.41 (inactive). Further, the growth sensitivity score in test [3] is 8.8 (active); in test [4], -0.97 (inactive).

With `CC1=Nc2ccc(Cl)cc2S(=O)(=O)N1` [Diazoxide] (stock concentration (mM, diluted 1:100): 10), the “CDA2-GFP sporulation assay sensitivity score” value in test [1] was 3.2 (inactive). Also, the “HIS4 meiotic recombination assay sensitivity score” value in test [2] is -1.19 (inactive). The growth sensitivity score in test [3] is 0.08 (inactive); in test [4], -0.72 (inactive).

Consider `COc1ccccc1N1CCN(CCCNc2cc(=O)n(C)c(=O)n2C)CC1` [Urapidil hydrochloride] (stock concentration (mM, diluted 1:100): 10), for which, in test [1], the “CDA2-GFP sporulation assay sensitivity score” value was 1.04 (inactive). Also, the “HIS4 meiotic recombination assay sensitivity score” value in test [2] was -0.7 (inactive). The growth sensitivity score was -0.84 (inactive) in test [3] and 0.85 (inactive) in test [4].

For `CO[C@H]1/C=C/O[C@@]2(C)Oc3c(C)c(O)c4c(c3C2=O)C2=NC3(CCN(CC(C)C)CC3)NC2=C(NC(=O)/C(C)=C\C=C\[C@H](C)[C@H](O)[C@@H](C)[C@@H](O)[C@@H](C)[C@H](OC(C)=O)[C@@H]1C)C4=O` [Rifabutin] (stock concentration (mM, diluted 1:100): 10), the “CDA2-GFP sporulation assay sensitivity score” value in test [1] is 6 (inactive). Further, in test [2], the “HIS4 meiotic recombination assay sensitivity score” value was -1.4 (inactive). The values for the growth sensitivity score in test [3] and in test [4] were 1.43 (inactive) and 0.72 (inactive), respectively.

On to `C[C@@H]1CN(CCCn2c3ccccc3c3ccccc32)C[C@H](C)N1` [Rimcazole] (stock concentration (mM, diluted 1:100): 10.1), for which the “CDA2-GFP sporulation assay sensitivity score” value in test [1] was 14.4 (active). Also, in test [2], the “HIS4 meiotic recombination assay sensitivity score” value is -2.16 (inactive). Besides, the growth sensitivity score is 20.3 (active) in test [3] and 89.4 (active) in test [4].

`O=C1CC[C@@H](C(=O)N2CSC[C@H]2C(=O)O)N1` [Pidotimod] (stock concentration (mM, diluted 1:100): 10): the “CDA2-GFP sporulation assay sensitivity score” value in test [1] was 0.46 (inactive). The “HIS4 meiotic recombination assay sensitivity score” value in test [2] was -0.31 (inactive). Besides, the values for the growth sensitivity score in test [3] and in test [4] were 0.59 (inactive) and -1.4 (inactive), respectively.

With `CN1C(=O)CC[C@H]1c1cccnc1` [Cotinine] (stock concentration (mM, diluted 1:100): 10), the “CDA2-GFP sporulation assay sensitivity score” value in test [1] is -0.11 (inactive). Moreover, the “HIS4 meiotic recombination assay sensitivity score” value in test [2] is -1.15 (inactive). The results for the growth sensitivity score in test [3] and in test [4] were 1.38 (inactive) and 0.49 (inactive), respectively.

For `C/C=C1\[C@H]2C=C(C)C[C@]1(N)c1ccc(=O)[nH]c1C2` [Huperzine a] (stock concentration (mM, diluted 1:100): 10), the “CDA2-GFP sporulation assay sensitivity score” value in test [1] is 3.17 (inactive). Besides, the “HIS4 meiotic recombination assay sensitivity score” value in test [2] is -0.7 (inactive). Further, the growth sensitivity score in test [3] is 1.24 (inactive); in test [4] it was -1.79 (inactive).

As for `CN(C)CCC=C1c2ccccc2COc2ccccc21` [Doxepin] (stock concentration (mM, diluted 1:100): 10), the “CDA2-GFP sporulation assay sensitivity score” value in test [1] was 18.2 (active). In addition, the “HIS4 meiotic recombination assay sensitivity score” value in test [2] was 3.87 (inactive). Also, the growth sensitivity score is 5.43 (active) in test [3] and 1.16 (inactive) in test [4].

As to `CC(C)(C)NC(=O)[C@@H]1C[C@@H]2CCCC[C@@H]2CN1C[C@@H](O)[C@H](Cc1ccccc1)NC(=O)[C@H](CC(N)=O)NC(=O)c1ccc2ccccc2n1` [Saquinavir mesylate] (stock concentration (mM, diluted 1:100): 8.8), the “CDA2-GFP sporulation assay sensitivity score” value in test [1] was -0.34 (inactive). Further, in test [2], the “HIS4 meiotic recombination assay sensitivity score” value is -1.67 (inactive). The growth sensitivity score in test [3] is -2.2; in test [4], 2.5 (active).

Consider `CC(=O)NC[C@H]1CN(c2ccc(N3CCOCC3)c(F)c2)C(=O)O1` [Linezolide] (stock concentration (mM, diluted 1:100): 10), for which, in test [1], the “CDA2-GFP sporulation assay sensitivity score” value was 0.79 (inactive). Besides, the “HIS4 meiotic recombination assay sensitivity score” value in test [2] is -0.83 (inactive). Besides, the growth sensitivity score in test [3] is 2.05 (active); in test [4], -1.67 (inactive).

Regarding `CN1CCc2cc(Cl)c(O)cc2[C@@H](c2ccccc2)C1` (stock concentration (mM, diluted 1:100): 9.9), the “CDA2-GFP sporulation assay sensitivity score” value in test [1] is 15.9 (active). For the same molecule, the “HIS4 meiotic recombination assay sensitivity score” value in test [2] is 3.2 (inactive). Moreover, the figures for the growth sensitivity score in test [3] and in test [4] were 0.38 (inactive) and -0.55 (inactive), respectively.

With `C[C@]12CC[C@@H]3c4ccc(O)cc4CC[C@H]3[C@@H]1CC[C@@H]2O` [Beta-Estradiol] (stock concentration (mM, diluted 1:100): 10), the “CDA2-GFP sporulation assay sensitivity score” value in test [1] was 0.49 (inactive). Further, the “HIS4 meiotic recombination assay sensitivity score” value in test [2] is -2.13 (inactive). In addition, the growth sensitivity score was 10.3 (active) in test [3] and 3.35 (active) in test [4].
